Measurements published in the supplement of paper PMC6555819.

Experiments:
Experiment in all cases: PBM binding z-score (relative to random genomic background probes); higher = stronger binding; sequences stand for … in GC…GCGATTGACAGCGTAGAATGAAGG
[1] = test system: RARb homodimer (NR concentration 270 nM)
Procedure, shortened: (§1)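 Custom Agilent 4×180K protein-binding microarrays carried double-stranded probes, each with a 34-nt variable region. These regions held direct-repeat seeds, single-nucleotide variants, half-site ablations and random human genomic background sequences. Ligand-free nuclear receptor dimers were incubated on the arrays for 1 h, antibodies against each partner (one per run) detected binding, and scanned fluorescence was regression-normalized. Binding z-scores take the random background probes as reference.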

[2] = test system: RARg:RXRa (NR concentration 270 nM, RXRa partner concentration 90 nM)
Procedure, shortened: as §1

[3] = test system: RARg homodimer (NR concentration 270 nM)
Procedure, shortened: as §1

[4] = test system: RXRa DBDmut IVT, anti-RXR (DBD mutation: RXRa K156A/R161A, NR concentration 90 nM)
Procedure, shortened: as §1

[5] = test system: RXRa homodimer (NR concentration 180 nM)
Procedure, shortened: as §1

[6] = test system: THRa:RXRa (NR concentration 90 nM, RXRa partner concentration 90 nM)
Procedure, shortened: as §1

[7] = test system: THRa homodimer (NR concentration 90 nM)
Procedure, shortened: as §1

[8] = test system: VDR:RXRa (NR concentration 270 nM, RXRa partner concentration 90 nM)
Procedure, shortened: as §1

[9] = test system: VDR homodimer (NR concentration 270 nM)
Procedure, shortened: as §1

Row | Sequence | PBM binding z-score [1] | PBM binding z-score [2] | PBM binding z-score [3] | PBM binding z-score [4] | PBM binding z-score [5] | PBM binding z-score [6] | PBM binding z-score [7] | PBM binding z-score [8] | PBM binding z-score [9]
1 | CAAACTGGGTCACCGGAAGGTCAAAGTCCGCATG | 5.45 | 8.27 | 7.08 | 0.907 | 6.37 | 4.2 | 1.61 | 5.93 | 2.92
2 | GCTAGTTGGTCAGTAAAAGGTCAAACACCGGTCG | 5.05 | 5.65 | 4.86 | 0.64 | 5.59 | 3.51 | 1.2 | 4.29 | 1.98
3 | TCGAGTAGGTTAGTCGGGGCATTCCGCCAACATA | 0.291 | -0.0295 | -0.243 | 0.165 | 0.00868 | 1.05 | -0.473 | 2.1 | -0.0294
4 | CCGACTGGGGCAAAGTTTACCATACTCAGTACGA | 0.876 | 1.01 | 1.06 | 1.29 | 0.757 | 0.304 | -0.108 | 0.062 | 0.435
5 | GCTAGCAGGTCATTTGGGTCACTCAATGACGGGC | 3.52 | 4.5 | 4.38 | 2.82 | 4.23 | 3.74 | 1.48 | 5.92 | 3.25
6 | TCTCGGGGGACACGAAGGTCAGAGCTTTCCAGAG | 4.17 | 4.68 | 5.9 | 1.89 | 3 | 3.32 | 1.58 | 3.72 | 1.76
7 | CCAGACAGGTGAGAAGGTAACTCATCCTCGATTA | 0.437 | 0.511 | 0.745 | 0.48 | 0.529 | 0.505 | 0.345 | 0.198 | -0.146
8 | TGTCAAAGTTCAAAGGTAACGCAAGTATCCACAC | 3.97 | 6.5 | 6.22 | 4.42 | 7.38 | 3.23 | 0.0532 | 5.17 | 4.37
9 | GATACAGGTTCAGCTAGAGGCCAGAGTATGGAAA | 1.13 | 4.48 | 1.11 | 3.05 | 1.33 | 1.16 | -0.412 | 2.28 | 2.29
10 | CCGACTGGGGCAGACAGGTTACCATACCATCCGG | 0.849 | 0.341 | 0.456 | -0.96 | 0.238 | -0.0397 | 0.0396 | -0.343 | -0.23
11 | GCTTACGGGTCAAAGGTTCTAGCATGAATAGAAT | 2.69 | 5.33 | 4.79 | 2.09 | 7.13 | 2.7 | -0.332 | 4.42 | 1.55
12 | CCTTACGGGTCACTGCAGGTTATAGCATCGGAGT | 3.23 | 4.87 | 4.67 | 1.59 | 5.03 | 4.41 | 0.184 | 4.19 | 1.17
13 | TCTCTTAGTTGAAGGGCAACCGACGAGTCCGTTT | 1.22 | 0.587 | 0.371 | 1.52 | 0.71 | 0.283 | 0.0407 | 0.951 | 1.24
14 | CCTAGTTGATCAGGAGGTCACACACCGGATATGA | 3.89 | 4.82 | 3.78 | 1.4 | 4.41 | 3.6 | 2.51 | 4.08 | 3.06
15 | ATATGTAGGTTACATCCGGGTTATTCAGGCTATG | 1.32 | 1.65 | 1.4 | 1.14 | 1.84 | 2.18 | 1.08 | 1.68 | 0.79
16 | ATCTCTAGGTAAAAGTTGAGTGAATCCCGAGGAT | 0.0614 | 0.517 | 0.653 | 0.044 | 0.435 | 0.387 | 0.0583 | -0.00666 | -0.06
17 | CAAACTAGATCAAAGGTCAAAGTCGAGCCAACCA | 4.67 | 6.29 | 5.66 | 2.16 | 7.75 | 3.51 | 0.812 | 4.93 | 2.87
18 | TCGAGTAGGTTACCAATGGGGCCTTCAGCTTTCT | 0.0421 | 0.0942 | -0.234 | 0.173 | 0.293 | -0.167 | -0.919 | -0.371 | -0.944

Row | Sequence | PBM binding z-score [1] | PBM binding z-score [2] | PBM binding z-score [3] | PBM binding z-score [4] | PBM binding z-score [5] | PBM binding z-score [6] | PBM binding z-score [7] | PBM binding z-score [8] | PBM binding z-score [9]
19 | ATCTCTAGGTAAAAGTTAAGTGAATCCCGAGGAT | -0.425 | 0.121 | 0.586 | -0.231 | 0.0332 | 0.344 | -0.106 | -0.0664 | 0.265
20 | GTACCAAGGTGAATAGGTCGTTGACGAGTAGGCG | 1.93 | 2.91 | 1.53 | -0.0525 | 2.19 | 1.92 | 0.438 | 0.987 | 0.14
21 | CAAACTATGTCACGAAAGGTCAAAGTCGAATGAC | 5.15 | 6.02 | 5.58 | 1.55 | 6.73 | 4.49 | 1.4 | 5.07 | 2.8
22 | TCATATAGGTAAACACGTGAAAGTCCGTAAGTTA | 0.112 | 0.245 | 0.371 | 1.31 | 0.661 | 0.0438 | 0.238 | 0.885 | 0.164
23 | CCTAGTTGGTCAAGGTTACACACGCTATAGGTAC | 2.15 | 1.49 | 1.86 | 1.24 | 1.48 | 2.16 | 1.78 | 1.5 | 1.42
24 | ACTAGTTGGTTAGCTGAGGTCACACACAATTCGG | 4.12 | 3.62 | 3.42 | 1.62 | 3.95 | 4.7 | 5.36 | 4.03 | 3.78
25 | ATCTCTAGGTAAAGCTCAGTGAAAGATCGATAGA | -0.225 | 0.103 | 0.259 | -0.165 | -0.128 | 0.19 | -0.0384 | -0.295 | -0.271
26 | CCTCGGAGGACAACAGGAGGTCGGAGCTGCCAGA | 1.42 | 1.08 | 1.36 | 0.0321 | 0.223 | 1.35 | 0.0235 | -0.0445 | 0.16
27 | CCTTACGGGTCACGAAGTTATAGCACGACGAGCG | 3.14 | 5.21 | 4.74 | 1.29 | 5.71 | 2.87 | 0.0516 | 3.91 | 0.721
28 | TCCAGTAGGTTACCAATGGGGCATTCAGCTTTCT | 0.751 | 1.45 | 0.608 | 0.663 | 0.815 | 0.145 | -0.653 | 0.0983 | -0.528
29 | AGAACGAGGACACGCTGAGTTGATAGCAGAGTAG | 0.357 | 0.807 | 1.74 | 0.835 | -0.00543 | 3.15 | 2.29 | 0.161 | 1.14
30 | TCTCGGAGGACACGAAGGTCAGAGCCTTCCAGAG | 3.54 | 3.52 | 4.07 | 0.518 | 2.04 | 2.66 | 0.555 | 2.42 | 1.24
31 | TAGCCTAGATCATGGGCCAGTATACCACGCGAAC | -0.389 | -0.301 | -0.388 | -0.748 | -0.39 | -0.674 | -0.848 | -0.59 | -0.532
32 | CGTCAAAGTTCAAGGGAACGTAACAGAAAGCAGC | 3.52 | 4.97 | 5.93 | 4.46 | 4.17 | 1.72 | -0.254 | 3.12 | 2.72
33 | CGAACGAGCGCATGAGTTGATAGCAAATGCCGAT | -0.651 | -0.0221 | -0.247 | 0.162 | -0.236 | -0.516 | -0.891 | -0.307 | -0.0717
34 | CAGCCTAGGTCAGGACCAGTATAGGAGGAACGTT | 1.97 | 2.81 | 3.89 | -0.0885 | 1.7 | 1.94 | 0.463 | 0.522 | -0.0387
35 | CCGAGTAGGTTATGGGCCATTCAGGCAACGGTGA | 0.655 | 0.305 | 0.328 | -0.165 | 0.5 | 0.298 | 0.0929 | -0.116 | -0.0394
36 | TGAATGAGGTAATAAGATCAGGGAACGTTGCAAA | -0.532 | 0.204 | 0.306 | -1.15 | 0.365 | 0.991 | -0.205 | -0.334 | -0.404
